Assay outcomes from PubChem BioAssay.
CHRM1 antagonist: human M1 muscarinic receptor antagonists, primary screen, CHO-K1 cells, Fluo-8 calcium fluorescence, 1536-well; Muscarinic acetylcholine receptor M1 (Homo sapiens), P11229; CHO-K1 hM1, ACh EC80 antagonist; inhibition, % at 3 µM; hit rate 1.3% among 360,000;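 active = percent inhibition above its own plate's cutoff, namely the mean of that plate's compound wells plus 3 SD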;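 also: peak over basal fluorescence ratio during 140 s after agonist addition; 0% = ACh EC80 plus DMSO and 100% = DMSO alone without agonist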
Target sequence (P11229 whole entry, looked up): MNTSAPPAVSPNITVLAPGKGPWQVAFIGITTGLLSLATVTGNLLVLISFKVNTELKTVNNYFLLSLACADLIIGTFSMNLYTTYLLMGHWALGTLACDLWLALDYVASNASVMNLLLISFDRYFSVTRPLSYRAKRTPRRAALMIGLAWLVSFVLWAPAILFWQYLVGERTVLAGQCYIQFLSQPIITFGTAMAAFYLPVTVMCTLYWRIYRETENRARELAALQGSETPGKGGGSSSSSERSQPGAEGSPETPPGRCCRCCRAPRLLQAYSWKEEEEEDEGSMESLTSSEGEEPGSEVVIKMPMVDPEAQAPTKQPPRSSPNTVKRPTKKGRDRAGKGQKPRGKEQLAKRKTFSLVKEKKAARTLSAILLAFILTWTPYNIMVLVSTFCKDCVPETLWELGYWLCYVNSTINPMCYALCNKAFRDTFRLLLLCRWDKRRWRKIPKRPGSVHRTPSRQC
CHRM1 agonist: human M1 muscarinic receptor agonists, primary screen, Fluo-8 calcium fluorescence, CHO-K1 cells, HTS. AID 588814, 2011. CHO-K1 hM1, agonist mode; 0% DMSO, 100% acetylcholine EC100. hit rate 0.33% among 360,000. Muscarinic acetylcholine receptor M1 (Homo sapiens), P11229. activation, % at 3 µM;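 active = activation above the run's mean compound activation plus 3 SD, cut at about 16% in these data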;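 also: peak over basal fluorescence ratio within a 140 s kinetic read after compound addition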
M1 PAM: human M1 muscarinic receptor positive allosteric modulators, primary screen, CHO-K1 cells, Fluo-8 calcium fluorescence, 1536-well | hit rate 0.088% among 360,000 | Muscarinic acetylcholine receptor M1 (Homo sapiens), P11229 | activation, % at 3 µM | AID 588819, 2011 | CHO-K1 hM1, ACh EC20; 0% = ACh EC20, 100% = maximal ACh; in the data active = activation above about 19%, passing the limit was not always enough
CHO-K1 Ca PAM: nonselective calcium activators in parental CHO-K1 cells, primary screen, counter-screen for M1 PAM project, cell-based, Fluo-8 calcium fluorescence, full deck, 1536-well; AID 602247, 2012; activation, % at 3 µM; hit rate 0.02% among 360,000; ATP EC20; 0% at ATP EC20, 100% at ATP max;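 active = activation above the run cutoff, the mean activation of all test compounds plus 3 SD, cut at about 40% in these data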;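 also: peak over basal fluorescence ratio in a 140 s read after ATP addition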
CHO-K1 Ca ag: counter-screen for M1 agonists: effect in parental CHO-K1 cells | Fluo-8 calcium fluorescence; scaled to maximal ATP response, vehicle zero | activation, % at 3 µM | hit rate 0.48% among 360,000; in the data active = activation above about 15%;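 also: untransfected CHO-K1 host cells lacking M1 receptor as counterscreen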
CHO-K1 Ca antag: counter-screen for M1 antagonists: effect in parental CHO-K1 cells; ATP-induced calcium, Fluo-8 fluorescence; inhibition, % at 3 µM; hit rate 0.6% among 360,000;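 active = inhibition above a per-plate cutoff, the plate's mean sample inhibition plus 3 SD, cut at about 24% in these data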;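 also: 0% = DMSO plus EC80 ATP and 100% = DMSO alone without ATP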
* marks the source's active call; other numbers are inactive results; . = no result given; ! = not confirmed by another sample. The list is not random: actives were taken first. Their share in the collection is about 2.3%.

SMILES | CHRM1 antagonist | CHRM1 agonist | M1 PAM | CHO-K1 Ca PAM | CHO-K1 Ca ag | CHO-K1 Ca antag
COc1cnc(-c2ccccn2)nc1Oc1ccc(Cl)cc1 | -4.9 | -1.7 | 9.4 | -6.5 | 0.1 | 24.4*
Cc1cc(/C=N/NC(=O)c2ccc(O)cc2)c(C)n1C1CC1 | -3.9 | -0.6 | 1.4 | -13.2 | -0.3 | 27.5*
CN(C(=O)CSc1nc2ccccc2n1C)C1CCS(=O)(=O)C1 (stereo not given) | 29.1* | -4.2 | -3.4 | 15.7 | -0.4 | 7.6
CCOC(=O)c1ccc(NC(=O)C(CC)(CC)C(=O)OCC)cc1 | 4.8 | -4.7 | 3.0 | -3.4 | -0.4 | 25.0*
Cc1c(C(=O)NCC2COc3ccccc3O2)oc2ccc(S(=O)(=O)N3CC(C)CC(C)C3)cc12 (stereo not given) | 13.5 | -3.5 | -8.8 | -10.6 | 0.0 | 4.1
Cc1cc(Oc2ccccc2)nc(NCc2ccccc2)n1 | 1.4 | 1.8 | -6.3 | -2.1 | 1.1 | 37.8*
CC(C)(C)C1CCC(CN2C(Nc3ccccc3)=NC[C@@H]2Cc2ccccc2)CC1 (stereo not given in full) | 65.1* | -1.6 | -28.1 | 19.6 | 16.6* | 4.7
COc1ccc(CCNc2ncnc3[nH]ncc23)cc1OC | -15.8 | 2.9 | -9.7 | 19.5 | 4.2 | -7.3
CN(C)S(=O)(=O)c1cccc(-c2nn(-c3ccccc3)cc2/C=C(\C#N)c2nc3ccccc3[nH]2)c1 | -2.3 | -4.2 | 4.9 | -10.6 | 0.1 | 24.3*
CC(Sc1nnc(N)s1)C(=O)c1c(N)n(C)c(=O)n(C)c1=O (stereo not given) | 0.6 | -0.8 | 3.2 | -0.3 | 18.2* | 14.1
CCC(C(=O)NC1CCCCC1)n1c(SCc2cccc(F)c2)nc2ccncc21 (stereo not given) | 45.4* | -10.7 | -29.9 | 15.0 | 1.6 | -9.4
COc1cc(C2NC(=O)c3ccccc3O2)ccc1OC(C)C (stereo not given) | -2.5 | 0.3 | 12.5 | -9.5 | -0.6 | 25.4*
CCOC(=O)Nc1ccc2c(c1)N(C(=O)OC)c1ccccc1CC2 | -1.7 | -2.2 | 2.9 | 8.9 | 0.1 | -6.6
CC(=O)c1cc(Cl)ccc1OCc1cccc(S(=O)(=O)N2CCOCC2)c1 | 31.0* | 2.8 | -16.3 | -3.5 | 16.4* | 5.5
O=C(CSc1nc(-c2ccco2)cc(C(F)(F)F)n1)NC1CCCC1 | -3.2 | 2.6 | -2.0 | 4.5 | 1.6 | 24.2*
Cc1ccccc1NC(=O)COC(=O)c1ccc(S(C)(=O)=O)c([N+](=O)[O-])c1 | 4.0 | -4.5 | 3.6 | -8.7 | 0.1 | 4.3
O=Nc1[nH]c(=O)c(/C=C(\O)c2ccccc2)nc1NO | -13.7 | -3.5 | 6.8 | 2.0 | 0.7 | -5.2
CN(CC(=O)Nc1ccccc1Cl)C(=O)CSc1nnc(-c2ccco2)n1C | -6.3 | -3.8 | 4.0 | 9.2 | 0.0 | -12.2
CC(OC(=O)CCC(=O)c1cccs1)C(=O)NC1CCCCC1C (stereo not given) | -12.4 | 5.9 | 17.3 | 5.7 | -0.1 | -8.8
Cc1ccccc1-c1nnc(SCC(=O)NCC2CCCO2)o1 (stereo not given) | -12.9 | -1.1 | 8.1 | 20.1 | -0.2 | -14.1
Cc1nn(CC(=O)N2CCN(c3ccccc3)CC2)c(=O)c2cccn12 | -12.8 | -4.2 | 8.6 | 25.7 | 0.1 | -10.5
COc1ccc(-c2cc(C(F)(F)F)nc(SCc3cccc(C(=O)O)c3)n2)cc1 | 5.3 | -6.7 | -0.2 | 11.1 | 0.2 | -12.4
Cc1cccc(N=C2C(=O)Nc3c(Cl)cccc32)c1 | -9.9 | -1.5 | 4.2 | 19.7 | 0.2 | -13.2
O=[N+]([O-])c1cc(C(F)(F)F)cc([N+](=O)[O-])c1Sc1n[nH]c(C(F)(F)F)n1 | 2.1 | -3.6 | 0.4 | -14.5 | 0.0 | 0.6
S=C(NCCNC(=S)Nc1ccccc1Cl)Nc1ccccc1Cl | 10.2 | 4.2 | -9.3 | -3.8 | 15.9* | -9.5
SMILES | CHRM1 antagonist | CHRM1 agonist | M1 PAM | CHO-K1 Ca PAM | CHO-K1 Ca ag | CHO-K1 Ca antag
CCCCNC(=O)C1(C)CCCCN1C(=O)c1csnn1 (stereo not given) | -7.7 | -0.7 | 5.5 | 22.5 | 0.1 | 1.7
CCOC(=O)c1cnc2c(C(=O)OC)cccc2c1NCCN1CCOCC1 | -4.4 | -11.1 | 13.4 | 12.4 | 0.1 | -14.2
COc1ccc(CN2CCCC(C(=O)c3ccc(SC)cc3)C2)cc1Cn1cccn1 (stereo not given) | 88.3* | -4.1 | -24.8 | -18.9 | 2.2 | 18.2
COCCCN(C(=O)C1CCC1)c1c(N)n(Cc2ccccc2)c(=O)[nH]c1=O | -5.7 | -3.3 | 7.6 | 18.8 | 0.6 | -10.7
COc1ccccc1C(=O)NCCC(=O)N1CCN(c2cccc(C(F)(F)F)c2)CC1 | -10.1 | -1.1 | 7.1 | -5.2 | 0.9 | -2.8
COCCCNC(=O)CC1C[C@H](C(=O)N2CCCCC2)[C@@]2(CCc3ccccc3)c3[nH]c4ccc(OC)cc4c3CCN2C1=O (stereo not given in full) | -19.1 | -0.2 | 15.4 | -12.6 | -0.3 | 7.3
O=S(=O)(Nc1ccccc1-c1ccccc1)c1ccccc1 | -22.5 | -6.8 | 8.5 | 21.3 | 0.5 | -22.9
O=C(c1ccc2c(=O)n3c(nc2c1)CCCCC3)N1CCN(c2cccc(Cl)c2)CC1 | 31.6* | -12.8 | -27.5 | 15.2 | 1.6 | -9.8
CC1CNCCN1S(=O)(=O)c1cccc2cnccc12 (stereo not given) | -3.1 | 42.2*! | -18.7 | 16.4 | 2.9 | -6.7
Cn1c(=O)c2c(ncn2CC(=O)OCC(=O)NNC(=O)c2ccc(Cl)cc2)n(C)c1=O | -10.0 | -2.4 | 9.2 | 13.1 | 0.4 | -10.5
CCC(=O)N1CCCC(C(=O)NCc2ccc(C(C)C)cc2)CC1 (stereo not given) | -19.0 | -6.9 | 4.5 | -5.1 | 0.9 | 3.5
Oc1ccc(Br)cc1-c1cc(-c2ccccc2F)[nH]n1 | -0.9 | 1.5 | -1.2 | -3.7 | -0.1 | 25.6*
CC(=O)Nc1ccc(NC(=O)c2nc(S(=O)(=O)Cc3cccc(C)c3)ncc2Cl)cc1 | 17.2 | -5.1 | -5.5 | -30.4 | -0.2 | 11.2
CC1CCCCC12NC(=O)N(CC(=O)Nc1cccnc1)C2=O (stereo not given) | -10.0 | -0.4 | 7.5 | 17.2 | 0.3 | -2.5
CN1CCN(/N=C/c2ccc(OCc3ccccc3)cc2)CC1 | 57.5* | -5.0 | -25.4 | 0.2 | 4.8 | -5.4
CN(C)CCCC1Sc2ccccc2Sc2ccccc21 (stereo not given) | 76.1* | -3.4 | -24.8 | 10.9 | 2.7 | 0.9
COc1ccc(NS(=O)(=O)c2ccc3c(c2)N(C(C)=O)CCS3)cc1 | 5.3 | 3.7 | -8.1 | -15.9 | 16.9* | 23.5
CCCCn1cc(C(=O)c2cc(Br)ccc2O)cc(C#N)c1=O | 24.5 | 2.9 | -10.3 | 2.4 | 8.1 | 24.1*
Fc1ccc(-c2nc3c(Cl)cc(C(F)(F)F)cn3c2Cc2cccc(Cl)c2)cc1 | . | . | . | -5.5 | -0.6 | 33.1*
